Drawing on the supplement of paper PMC4100887, this text covers relative cell viability for 32 compounds.

Where a name gives a salt, the structure may show the parent alone. ± gives the standard deviation of the averaged measurements.

The first experiment concerns IMR-90. Put plainly: relative cell viability (ATPlite) vs untreated control (fraction); higher = less toxic. To be noted: 1 µM; 72 h. For orientation: In ATP-based viability assays light output follows the ATP content of the culture.
The compound `N#CCCc1ccc2c(c1)-c1[nH]c3ccc([N+](=O)[O-])cc3c1CC(=O)N2` [Alsterpaullone, 2-Cyanoethyl] gave a relative cell viability of 1 ± 0.039.
On to `Cc1nc(-c2ccccc2)c(-c2ccncc2)o1`, for which the relative cell viability worked out at 1.02 ± 0.093.
The same measure, in the same setting: the value for `CCOC(=O)c1c(C)[nH]c(/C=C2\C(=O)Nc3ccccc32)c1C` [VEGF Receptor 2 Kinase Inhibitor I] was 0.961 ± 0.063; that for `COc1cc2ncn(-c3cc(OCc4ccccc4S(C)(=O)=O)c(C#N)s3)c2cc1OC` [IKK-3 Inhibitor IX] was 1.02 ± 0.11.
The compound `CN(C)CCCn1cc(C2=C(c3c[nH]c4ccccc34)C(=O)NC2=O)c2ccccc21` [Bisindolylmaleimide I] displayed a relative cell viability of 0.895 ± 0.12.
Same read-out and setting: the value for `O=C1Nc2ccc(Br)cc2/C1=C/c1cc2c([nH]1)CCCC2` [VEGF Receptor 2 Kinase Inhibitor II] was 0.979 ± 0.059; that for `CC[C@H](CO)Nc1nc(NCc2ccc(-c3ccccn3)cc2)c2ncn(C(C)C)c2n1` [CR8, (R)-Isomer] was 0.297 ± 0.51; that for `CC(C)[C@H](CO)Nc1nc(Nc2cccc(Cl)c2)c2ncn(C(C)C)c2n1` [Purvalanol A] was 1.04 ± 0.11.
The same measure, in the same setting: the result for `CCCCCCOC(=O)[C@]1(O)C[C@@H]2O[C@@]1(C)n1c3ccccc3c3c4c(c5c6ccccc6n2c5c31)C(=O)NC4` reads 1.05 ± 0.14; that for `c1cc(-c2cnn3cc(-c4ccc(OCCN5CCCCC5)cc4)cnc23)ccn1` [AMPK Inhibitor, Compound C], 0.86 ± 0.092; that for `c1ccc(-c2n[nH]c3c2oc2ccccc23)cc1`, 0.943 ± 0.083.
With `CCCCn1c2ccc(O)cc2c2c3c(c(-c4ccccc4Cl)cc21)C(=O)NC3=O` [Wee1 Inhibitor II], the relative cell viability stood at 0.754 ± 0.44.
In turn, `CC(C)[C@H](CO)Nc1nc(Nc2cc(N)cc(Cl)c2)c2ncn(C(C)C)c2n1` [Aminopurvalanol A] returned a relative cell viability of 0.837 ± 0.084.
The same measure, in the same setting: the result for `O=c1[nH][nH]c2nnc(-c3c(-c4ccccc4)nn4ccccc34)cc12` [ERK Inhibitor II, Negative control] reads 0.966 ± 0.077.
The compound `CN[C@@H]1C[C@H]2O[C@@](C)([C@@H]1OC)n1c3ccccc3c3c4c(c5c6ccccc6n2c5c31)C(=O)N[C@H]4O` displayed a relative cell viability of 0.101 ± 0.021.
Same read-out and setting: the value for `Nc1n[nH]c(N)c1N=Nc1ccc(O)cc1` [Cdk9 Inhibitor II] was 0.93 ± 0.099.
For the compound `CCCCc1c(-c2ccc(O)cc2)[nH]c2nccnc12` [Aloisine A, RP107], the relative cell viability turned out to be 0.913 ± 0.06.

The next experiment relates to K562. Described as above. Conditions: 1 µM; 72 h.
`O=C(Nc1cc(Cl)cc2c1[nH]c1cnccc12)c1cccnc1` [IKK Inhibitor X] displayed a relative cell viability of 0.896 ± 0.069.
On the same count and under the same terms, the result for `Cc1cc(C=C2C(=O)C=CC2=O)cc(C)c1O` reads 0.736 ± 0.16; that for `COc1cc2ncnc(Nc3ccc(Cl)cc3Cl)c2cc1OC` [Ste11 MAPKKK Activation Inhibitor], 0.802 ± 0.084.
The compound `Nc1nccc(-c2c(-c3ccc(F)cc3)ncn2C2CCNCC2)n1` displayed a relative cell viability of 0.755 ± 0.05.
With `O=C(Nc1cccc(Nc2nccc(Nc3cccc(C(F)(F)F)c3)n2)c1)C1CC1` [Aurora Kinase Inhibitor III], the relative cell viability was found to be 0.892 ± 0.044.
On the same count and under the same terms, the result for `Cn1c(O)c(-c2[nH]c3ccccc3c2N=O)c2ccc(Br)cc21` [GSK-3 Inhibitor IX, Control, MeBIO] reads 0.964 ± 0.014.
For the compound `N#Cc1c(NC(=O)c2cccc3ccccc23)sc2c1CCCC2` [JNK Inhibitor IX], the relative cell viability amounted to 0.143 ± 0.058.
In the case of `Cc1cc2ncc(-c3ccccc3)nc2cc1C`, the relative cell viability is 0.836 ± 0.094.
Still for that read-out and setting: the result for `Cc1ccc(S(=O)(=O)/C=C/C#N)cc1` reads 0.721 ± 0.15; that for `COc1cc2ncnc(Nc3cccc(O)c3)c2cc1OC` [WHI-P180, Hydrochloride], 0.747 ± 0.073.
`O=c1cc(N2CCOCC2)oc2c1ccc1ccccc12` [DNA-PK Inhibitor II] registered a relative cell viability of 0.815 ± 0.041.
In turn, `COc1ccc2nc3n[nH]c(C)c3c(NCCOCCO)c2c1` returned a relative cell viability of 1.02 ± 0.064.
`c1ccc(-c2cnc(Nc3ccc(OCCN4CCCC4)cc3)s2)cc1` [Flt-3 Inhibitor III] yielded a relative cell viability of 0.916 ± 0.065.
In turn, `CC[C@@H](CO)Nc1nc(NCc2ccc(-c3ccccn3)cc2)c2ncn(C(C)C)c2n1` [CR8, (S)-Isomer] gave a relative cell viability of 0.0828 ± 0.015.
The same measure, in the same setting: the value for `O=C1NC(=O)c2c1c1c3ccccc3[nH]c1n1cncc21` [Isogranulatimide] was 0.837 ± 0.077.
For `N#CCCc1ccc2c(c1)-c1[nH]c3ccc([N+](=O)[O-])cc3c1CC(=O)N2` [Alsterpaullone, 2-Cyanoethyl], the relative cell viability is 0.307 ± 0.05.
In the case of `Cc1nc(-c2ccccc2)c(-c2ccncc2)o1`, the relative cell viability is 0.835 ± 0.077.
Still for that read-out and setting: the result for `CCOC(=O)c1c(C)[nH]c(/C=C2\C(=O)Nc3ccccc32)c1C` [VEGF Receptor 2 Kinase Inhibitor I] reads 0.996 ± 0.047; that for `COc1cc2ncn(-c3cc(OCc4ccccc4S(C)(=O)=O)c(C#N)s3)c2cc1OC` [IKK-3 Inhibitor IX], 0.843 ± 0.084; that for `CN(C)CCCn1cc(C2=C(c3c[nH]c4ccccc34)C(=O)NC2=O)c2ccccc21` [Bisindolylmaleimide I], 0.169 ± 0.052.
`O=C1Nc2ccc(Br)cc2/C1=C/c1cc2c([nH]1)CCCC2` [VEGF Receptor 2 Kinase Inhibitor II] came in with a relative cell viability of 0.864 ± 0.081.
Same read-out and setting: the value for `CC[C@H](CO)Nc1nc(NCc2ccc(-c3ccccn3)cc2)c2ncn(C(C)C)c2n1` [CR8, (R)-Isomer] was 0.0971 ± 0.02.
Still for that read-out and setting: the value for `CC(C)[C@H](CO)Nc1nc(Nc2cccc(Cl)c2)c2ncn(C(C)C)c2n1` [Purvalanol A] was 0.885 ± 0.065; that for `CCCCCCOC(=O)[C@]1(O)C[C@@H]2O[C@@]1(C)n1c3ccccc3c3c4c(c5c6ccccc6n2c5c31)C(=O)NC4` was 0.825 ± 0.056.
Regarding `c1cc(-c2cnn3cc(-c4ccc(OCCN5CCCCC5)cc4)cnc23)ccn1` [AMPK Inhibitor, Compound C], the relative cell viability was 0.883 ± 0.072.
Consider `c1ccc(-c2n[nH]c3c2oc2ccccc23)cc1`, for which the relative cell viability worked out at 0.868 ± 0.038.
On the same count and under the same terms, the result for `CCCCn1c2ccc(O)cc2c2c3c(c(-c4ccccc4Cl)cc21)C(=O)NC3=O` [Wee1 Inhibitor II] reads 0.876 ± 0.086.
`CC(C)[C@H](CO)Nc1nc(Nc2cc(N)cc(Cl)c2)c2ncn(C(C)C)c2n1` [Aminopurvalanol A]: the relative cell viability was 0.916 ± 0.037.
For the compound `O=c1[nH][nH]c2nnc(-c3c(-c4ccccc4)nn4ccccc34)cc12` [ERK Inhibitor II, Negative control], the relative cell viability is 0.833 ± 0.086.
Still for that read-out and setting: the value for `CN[C@@H]1C[C@H]2O[C@@](C)([C@@H]1OC)n1c3ccccc3c3c4c(c5c6ccccc6n2c5c31)C(=O)N[C@H]4O` was 0.18 ± 0.048; that for `Nc1n[nH]c(N)c1N=Nc1ccc(O)cc1` [Cdk9 Inhibitor II] was 0.839 ± 0.073; that for `CCCCc1c(-c2ccc(O)cc2)[nH]c2nccnc12` [Aloisine A, RP107] was 0.884 ± 0.048.
